{"source": "the supplement of paper PMC6658780", "note": "Structures can show the parent of a compound that is named as a salt. ± gives the standard deviation of the averaged measurements."}
{"tested_on": "Klebsiella pneumoniae KPC-119", "experiment": "percent growth inhibition of drug alone vs DMSO control; higher = more growth inhibition", "conditions": "antibiotic (0.125x MIC): none (0.1% DMSO); 20 µM", "units": {"percent growth inhibition of drug alone": "%"}}
{"molecule": "CCCCCCCCNC(C)C(O)c1ccc(SC(C)C)cc1", "note": "(stereo unspecified) [Suloctidil]", "percent growth inhibition of drug alone": "-1.21 ± 1.4"}
{"molecule": "CCn1cc(C(=O)O)c(=O)c2cc(F)c(N3CCNCC3)nc21", "note": "[Enoxacin]", "percent growth inhibition of drug alone": "25.2 ± 4"}
{"molecule": "CC(C)(C)CC(C)(C)c1ccc(OCCOCC[N+](C)(C)Cc2ccccc2)cc1", "note": "[Benzethonium chloride]", "percent growth inhibition of drug alone": "2.03 ± 2.5"}
{"molecule": "CCCCC(CC)CNC(=N)NC(=N)NCCCCCCNC(=N)NC(=N)NCC(CC)CCCC", "note": "(stereo unspecified) [Alexidine dihydrochloride]", "percent growth inhibition of drug alone": "99.76 ± 0.25"}
{"molecule": "C/C(=C\\C(=O)OCCCCCCCCC(=O)O)C[C@@H]1OC[C@H](C[C@@H]2O[C@H]2[C@@H](C)[C@H](C)O)[C@@H](O)[C@H]1O", "note": "[Mupirocin]", "percent growth inhibition of drug alone": "6.42 ± 0.11"}
{"molecule": "COC(=O)N/N=C/c1c[n+]([O-])c2ccccc2[n+]1[O-]", "note": "[Carbadox]", "percent growth inhibition of drug alone": "11 ± 1.9"}
{"molecule": "CN(C)CCCN1c2ccccc2Sc2ccc(Cl)cc21", "note": "[Chlorpromazine hydrochloride]", "percent growth inhibition of drug alone": "-3.58 ± 1.3"}
{"molecule": "O=C1NCCN1c1ncc([N+](=O)[O-])s1", "note": "[Niridazole]", "percent growth inhibition of drug alone": "74.9 ± 13"}
{"molecule": "NCC[C@H](O)C(=O)N[C@@H]1C[C@H](N)[C@@H](O[C@H]2O[C@H](CN)[C@@H](O)[C@H](O)[C@H]2O)[C@H](O)[C@H]1O[C@H]1O[C@H](CO)[C@@H](O)[C@H](N)[C@H]1O", "note": "[Amikacin hydrate]", "percent growth inhibition of drug alone": "39.8 ± 0.7"}
{"molecule": "CC1COc2c(N3CCN(C)CC3)c(F)cc3c(=O)c(C(=O)O)cn1c23", "note": "(stereo unspecified) [Ofloxacin]", "percent growth inhibition of drug alone": "97.47 ± 0.25"}
{"molecule": "CC(=O)OCC(=O)[C@@]1(O)CC[C@H]2[C@@H]3CCC4=CC(=O)CC[C@]4(C)[C@@]3(F)[C@@H](O)C[C@@]21C", "note": "[Fludrocortisone acetate]", "percent growth inhibition of drug alone": "3.28 ± 1.7"}
{"molecule": "C[C@H]1c2cccc(O)c2C(=O)C2=C(O)[C@]3(O)C(=O)C(C(N)=O)=C(O)[C@@H](N(C)C)[C@@H]3[C@@H](O)[C@@H]21", "note": "[Doxycycline hydrochloride]", "percent growth inhibition of drug alone": "35.7 ± 5.2"}
{"molecule": "C=CC1=C(C(=O)O)N2C(=O)[C@@H](NC(=O)/C(=N\\OCC(=O)O)c3csc(N)n3)[C@H]2SC1", "note": "[Cefixime]", "percent growth inhibition of drug alone": "44.3 ± 4.2"}
{"tested_on": "Klebsiella pneumoniae NCTC-13439", "experiment": "percent growth inhibition of drug alone vs DMSO control; higher = more growth inhibition", "conditions": "antibiotic (0.125x MIC): none (0.1% DMSO); 7 µM", "units": {"percent growth inhibition of drug alone": "%"}}
{"molecule": "C[C@H](N)[C@H](O)c1cccc(O)c1", "note": "[Metaraminol bitartrate]", "percent growth inhibition of drug alone": "-7.73 ± 11"}
{"molecule": "COc1ccc(OC)c(C(O)CNC(=O)CN)c1", "note": "(stereo unspecified) [Midodrine hydrochloride]", "percent growth inhibition of drug alone": "-12.1 ± 4.3"}
{"molecule": "NC1CCN(c2c(F)cc3c(=O)c(C(=O)O)cn(C4CC4)c3c2Cl)C1", "note": "(stereo unspecified) [Clinafloxacin]", "percent growth inhibition of drug alone": "13.5 ± 8.8"}
{"molecule": "C#C[C@]1(OC(C)=O)CC[C@H]2[C@@H]3CCC4=CC(=NO)CC[C@@H]4[C@H]3CC[C@@]21CC", "note": "(mixture of isomers) [Norgestimate]", "percent growth inhibition of drug alone": "-4.1 ± 1.3"}
{"molecule": "O=C(OCC(O)CO)c1ccccc1Nc1ccnc2cc(Cl)ccc12", "note": "(stereo unspecified) [Glafenine hydrochloride]", "percent growth inhibition of drug alone": "-9.8 ± 14"}
{"molecule": "NC1CCN(c2nc3c(cc2F)c(=O)c(C(=O)O)cn3-c2ccc(F)cc2F)C1", "note": "(stereo unspecified) [Tosufloxacin hydrochloride]", "percent growth inhibition of drug alone": "56.5 ± 19"}
{"molecule": "NC(=O)N/N=C/c1ccc([N+](=O)[O-])o1", "note": "[Nitrofural]", "percent growth inhibition of drug alone": "-7.28 ± 2"}
{"molecule": "COc1c(N2CCNC(C)C2)c(F)cc2c(=O)c(C(=O)O)cn(C3CC3)c12", "note": "(stereo unspecified) [Gatifloxacin]", "percent growth inhibition of drug alone": "12.5 ± 5.8"}
{"molecule": "N=C(NCCCCCCNC(=N)NC(=N)Nc1ccc(Cl)cc1)NC(=N)Nc1ccc(Cl)cc1", "note": "[Chlorhexidine]", "percent growth inhibition of drug alone": "2.54 ± 9.5"}
{"molecule": "Cc1c(F)c(N2CCNC(C)C2)cc2c1c(=O)c(C(=O)O)cn2C1CC1", "note": "(stereo unspecified) [Grepafloxacin]", "percent growth inhibition of drug alone": "13 ± 6.5"}
{"molecule": "CCN1CCN(c2cc3c(cc2F)c(=O)c(C(=O)O)cn3C2CC2)CC1", "note": "[Enrofloxacin]", "percent growth inhibition of drug alone": "3.46 ± 4.9"}
{"molecule": "Cc1nc2n(c(=O)c1CCN1CCC(c3noc4cc(F)ccc34)CC1)CCCC2", "note": "[Risperidone]", "percent growth inhibition of drug alone": "-5.2 ± 14"}
{"molecule": "COc1c(N2C[C@@H]3CCCN[C@@H]3C2)c(F)cc2c(=O)c(C(=O)O)cn(C3CC3)c12", "note": "[Moxifloxacin]", "percent growth inhibition of drug alone": "12.5 ± 0.24"}
{"tested_on": "Klebsiella pneumoniae NCTC-13439", "experiment": "percent growth inhibition of drug alone vs DMSO control; higher = more growth inhibition", "conditions": "antibiotic (0.125x MIC): none (0.1% DMSO); 20 µM", "units": {"percent growth inhibition of drug alone": "%"}}
{"molecule": "C[C@H](N)[C@H](O)c1cccc(O)c1", "note": "[Metaraminol bitartrate]", "percent growth inhibition of drug alone": "-0.507 ± 15"}
{"molecule": "COc1ccc(OC)c(C(O)CNC(=O)CN)c1", "note": "(stereo unspecified) [Midodrine hydrochloride]", "percent growth inhibition of drug alone": "-4.02 ± 9.3"}
{"molecule": "C#C[C@]1(OC(C)=O)CC[C@H]2[C@@H]3CCC4=CC(=NO)CC[C@@H]4[C@H]3CC[C@@]21CC", "note": "(mixture of isomers) [Norgestimate]", "percent growth inhibition of drug alone": "-14.2 ± 4.9"}
{"molecule": "O=C(OCC(O)CO)c1ccccc1Nc1ccnc2cc(Cl)ccc12", "note": "(stereo unspecified) [Glafenine hydrochloride]", "percent growth inhibition of drug alone": "3.73 ± 17"}
{"molecule": "CC(=O)CCCCn1c(=O)c2c(ncn2C)n(C)c1=O", "note": "[Pentoxifylline]", "percent growth inhibition of drug alone": "2.73 ± 3.2"}
{"molecule": "NC1CCN(c2nc3c(cc2F)c(=O)c(C(=O)O)cn3-c2ccc(F)cc2F)C1", "note": "(stereo unspecified) [Tosufloxacin hydrochloride]", "percent growth inhibition of drug alone": "99.38 ± 0.74"}
{"molecule": "NC(=O)N/N=C/c1ccc([N+](=O)[O-])o1", "note": "[Nitrofural]", "percent growth inhibition of drug alone": "11.8 ± 8.7"}
{"molecule": "N=C(NCCCCCCNC(=N)NC(=N)Nc1ccc(Cl)cc1)NC(=N)Nc1ccc(Cl)cc1", "note": "[Chlorhexidine]", "percent growth inhibition of drug alone": "57.6 ± 4.2"}
{"molecule": "Cc1c(F)c(N2CCNC(C)C2)cc2c1c(=O)c(C(=O)O)cn2C1CC1", "note": "(stereo unspecified) [Grepafloxacin]", "percent growth inhibition of drug alone": "23.5 ± 9.9"}
{"molecule": "Cc1nc2n(c(=O)c1CCN1CCC(c3noc4cc(F)ccc34)CC1)CCCC2", "note": "[Risperidone]", "percent growth inhibition of drug alone": "-6.94 ± 7.8"}
